The list is not random: actives were taken first. Their share in the collection is about 7.3%.
HCMV inh – qHTS Assay for inhibitors of the human cytomegalovirus (HCMV) | HFF cells, HCMV-luciferase reporter, 72 h; hits give low values | activity change, negative = inhibition, % at 57.5 µM | 410,000 tested, 4.5% active | AID 1259415, 2018; in the data active = activity change below about -60%; inconclusive = no clear call, values can overlap the other calls; inactive = above about -39%
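Steps: HFFs plated, 16 h 37C; compounds added; HCMV-luciferase added to MOI 1 PFU/cell; 72 h 37C; OneGlo reagent, 5 min room temperature; luminescence read, normalized to controls.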
VACV Venus inh – qHTS for Stage-Specific Inhibitors of Vaccinia Orthopoxvirus: Venus Reporter Primary qHTS. Vaccinia virus Venus reporter expression, fluorescence. Potency, µM (doses to about 36.5 µM), without a hit: top-dose activity change, negative = inhibition, actives largely listed as inhibitors. 330,000 tested, 0.46% active; calls by dose curve; tested in A549 cells; also: potency is read from the fitted curve at half-maximal effect; nearly all actives have a fitted effect of over 30% in size
HCV inh – qHTS Assay for Inhibitors of Hepatitis C Virus (HCV); 340,000 tested, 3.4% active; Potency, µM (top dose mostly 41.8 µM), without a hit: at the highest dose activity change, negative = inhibition, hits mostly inhibitors; Huh7.5.1 HCVcc-Cre infection, luciferase reporter, 44 h; active = well fitted inhibition curve with a large enough effect; inconclusive = small, poorly fitted or top-dose-only effect, or another doubt; inactive = no such curve, though single readings can be large or run the other way; also: potency is read from the fitted curve at half-maximal effect
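Whole-lifecycle infectious HCVcc-Cre system; cells 1,000/well, compound then virus (~0.5 moi) added 4 h after plating, 44 h culture. Luciferase read 15 sec following 15 min substrate incubation, room temp.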
VACV mCherry inh – qHTS for Stage-Specific Inhibitors of Vaccinia Orthopoxvirus: mCherry Reporter Primary qHTS; Vaccinia virus mCherry reporter infection, fluorescence; Potency, µM (top dose mostly 36.5 µM), for inactives: at the top dose activity change, negative = inhibition, hits mostly inhibitors; 310,000 tested, 0.63% active; AID 720579, 2013; calls by dose curve; tested in A549 cells; also: potency is read from the fitted curve at half-maximal effect; nearly all actives have a fitted effect of over 35% in size
FMDV inh – High Throughput Screening for Foot and Mouth Disease Virus Antivirals | FMDV antiviral cell-based qHTS | Potency, µM (highest dose often 57.9 µM), inactives show top-dose activity change, negative = inhibition, usual class: inhibitors | 410,000 tested, 1.2% active; calls by dose curve; tested in HEK293T cells; also: read-out not given here; potency is read from the fitted curve at half-maximal effect; nearly all actives have a fitted effect of over 45% in size
* marks the source's active call; other numbers are inactive results; i = inactive; u = inconclusive; x = not tested or not shown; + = active, no number; ! = a repeat was not active; [ ] = another dose, or the depositor's remark. % is scaled to controls: 0 for no effect and ±100 for the full control effect.

SMILES	HCMV inh	VACV Venus inh	HCV inh	VACV mCherry inh	FMDV inh
CC(C)(O)/C=C/C(=O)[C@](C)(O)C1[C@H](O)C[C@@]2(C)C3CC=C4C(C=C(O[C@@H]5O[C@H](CO)[C@@H](O)[C@H](O)[C@H]5O)C(=O)C4(C)C)[C@]3(C)C(=O)C[C@]12C (some centres undefined)	19	-22%	44%	i	-12%
Clc1ccc(C(c2ccccc2)N2CCN(c3ccccn3)CC2)cc1 (centres undefined)	-32	-5%	-15%	-21%	u
Cc1cccc(Nc2nc(C)nc3c2oc2ccccc23)c1	69	x	13µM*	x	0%
Cc1[nH]c(C)c(S(=O)(=O)N2CCN(c3ccc(Cl)cc3)CC2)c1C(=O)N1CCCC1	-27	x	11%	x	-10%
COc1ccc(-c2cn[nH]c2-c2ccc(OCc3ccccc3)cc2O)cc1	-71*	-22%	u	u	-48%
Cc1ccc(CSCC(=O)N2CCN(c3ccc(F)cc3)CC2)cc1	-66*!	-7%	2%	-9%	-9%
Cc1ccc(N2C(=O)N(Cc3cccc(Cl)c3)c3ccccc3S2(=O)=O)cc1	u	-16%	x	-16%	-17%
COCCn1c(=O)c(-c2cn(C)c3ccccc23)nc2cnc(Oc3cccc(Cl)c3)nc21	x	x	x	x	-17%
COc1ccc2nc(NC(=O)C3CCCN(S(=O)(=O)c4c(C)noc4C)C3)sc2c1 (centres undefined)	-33	-8%	u	0%	-27%
O=C(OCc1cc(=O)n2nc(-c3cccs3)sc2n1)c1cccc(F)c1	13	-14%	x	-11%	0%
Cc1nc2ccc(NC(=O)N(C)c3ccccc3)cc2s1	36	-7%	16%	-23%	-2%
COc1ccccc1NC(=O)c1ccc(-c2ccccc2[N+](=O)[O-])o1	-15	-15%	11µM*	-25%	8%
CC(C)(C)C(=O)OCCNc1nc(-c2cccs2)nc2ccccc12	x	-22%	x	-24%	x
O=[N+]([O-])c1cccc(-c2csc(Nc3ccccc3)n2)c1	23	u	1.6µM*	u	-10%
O=C(Cn1nc(N2CCN(c3ccccc3)CC2)ccc1=O)NCc1cccc(Cl)c1	-21	-9%	x	-13%	-27%
COC(=O)C1CCCCN1Cc1ccc2c(c1)CN(C(=O)c1csc(-c3cccs3)n1)CCO2 (centres undefined)	x	0%	x	-12%	-19%
CCN(c1ccccc1)S(=O)(=O)c1ccc(OC)c(NC(=O)CCc2nc3ccccc3c(=O)[nH]2)c1	-34	-18%	-25%	-4%	0%
Cc1[nH]n(-c2ccccc2)c(=O)c1C(C[N+](=O)[O-])c1ccccc1Cl (centres undefined)	8	-10%	2%	-13%	-13%
O=[N+]([O-])c1ccc(Nc2ccccc2O)c2nonc12	-61*	x	-7%	x	-29%
O=S(=O)(c1ccc(Cl)cc1)c1snnc1-c1ccccc1	-104*	u	13µM*	u	10µM*
C=CC[n+]1c(-c2ccc(OCC)cc2)csc1NNC(=O)Nc1ccccc1	-88*	u	7.1µM*	-19%	x
O=C(NCc1ccccc1)c1ccc(Cl)c(S(=O)(=O)N2CCCC2)c1	-25	x	-25%	x	-4%
Cc1nn(-c2cc(N3CCCCCC3)ccc2[N+](=O)[O-])c(=O)c2ccccc12	-32	x	13µM*	x	0%
[2H]c1c([2H])c([2H])c(C(=O)c2sc(N3CCCCCC3)nc2-c2ccccc2)c([2H])c1[2H]	-12	-12%	22µM*	x	u
Cc1cccc(N2CCN(C(=O)CCC(=O)N3Cc4ccccc4Oc4ncccc43)CC2)c1C	-94*	-22%	u	u	u
SMILES	HCMV inh	VACV Venus inh	HCV inh	VACV mCherry inh	FMDV inh
Cc1c([N+](=O)[O-])cnc2ccccc12	x	-17%	x	i	x
Cn1c(O)c(C2=c3ccccc3=NC2=O)sc1=Nc1ccc(Cl)cc1	-67*	x	-12%	x	19%
COc1cccc(OCc2cc(C(=O)NCc3ccccn3)no2)c1	39	-19%	2%	-3%	44%
O=C(c1cc(-c2ccccc2)nn1-c1ccccc1)N1CCN(S(=O)(=O)c2c(F)cccc2F)CC1	-20	-12%	13µM*	i	0%
Cc1ccccc1CS(=O)(=O)c1nnc([C@H](Cc2ccccc2)NC(=O)OC(C)(C)C)o1	-20	-29%	4%	-23%	28µM*
C/C(=N\Nc1nc(C(C)(C)C)cs1)c1ccc(O)cc1	-22	x	-20%	x	0%
Nc1ncnc2c(C3OC(CO)C(O)C3O)scc12 (centres undefined)	-97*	0.35µM*	u	u	-3%
CC(=O)c1c(CSc2ccccc2)oc2ccc(O)c(CN(C)C)c12	-69*	-15%	u	-22%	-11%
CC(=O)Nc1ccc(NS(=O)(=O)c2cc([N+](=O)[O-])ccc2C)cc1	-71*	-8%	-3%	-13%	13%
Cc1ccc(Nc2cc(C)nc3ccccc23)c(C)c1	u	-23%	32µM*	i	u
COc1cc(C(=O)N/N=C/c2cccc(Oc3ccccc3)c2)ccc1O	-78*	-27%	-13%	-18%	-21%
FC(F)(F)c1cccc(Sc2cc(C(F)(F)F)nc(-c3ccccn3)n2)c1	-16	x	-22%	x	u
Cc1cc(C)c(O)c(CN(C)Cc2cc(Cl)cc(Cl)c2O)c1	12	u	u	2.8µM*	-24%
c1csc(-c2nnc(NC3CCCCC3)c3ccccc23)c1	39	u	u	u	40µM*
CCCOc1ccc(C(=O)NNC(=S)NC(=O)CC)cc1	-62*	x	u	x	-11%
Cc1cc(-c2ccc(S(=O)(=O)Nc3ccccc3C)cc2)on1	5	u	x	u	-11%
COc1ccc2[nH]cc(CCNc3ncncc3-c3ccccc3C)c2c1	x	x	x	x	20µM*

Bioassay records as filed in PubChem BioAssay.
